Source: PubChem BioAssay (NCATS)
Inconclusive results are not listed. The source made the active and inactive calls. Calls come from the whole dose curve; as a rule, active = well fitted curve in the direction sought with a large enough effect; inconclusive = small, poorly fitted or top-dose-only effect, or another doubt; inactive = no such curve, though single readings can be large; an effect the other way counts as inactive or inconclusive.

Key:
[1] = target: Rap guanine nucleotide exchange factor 3 (Homo sapiens) (UniProt O95398); assay: Confirmatory qHTS for antagonist of cAMP-regulated guanine nucleotide exchange factor 3 (EPAC1) (AID 1645880); note: nearly all actives have a fitted effect of over 55% in size; note: potency is the fitted concentration of half-maximal effect
Sequence of Rap guanine nucleotide exchange factor 3 (Homo sapiens) (O95398 whole entry, looked up): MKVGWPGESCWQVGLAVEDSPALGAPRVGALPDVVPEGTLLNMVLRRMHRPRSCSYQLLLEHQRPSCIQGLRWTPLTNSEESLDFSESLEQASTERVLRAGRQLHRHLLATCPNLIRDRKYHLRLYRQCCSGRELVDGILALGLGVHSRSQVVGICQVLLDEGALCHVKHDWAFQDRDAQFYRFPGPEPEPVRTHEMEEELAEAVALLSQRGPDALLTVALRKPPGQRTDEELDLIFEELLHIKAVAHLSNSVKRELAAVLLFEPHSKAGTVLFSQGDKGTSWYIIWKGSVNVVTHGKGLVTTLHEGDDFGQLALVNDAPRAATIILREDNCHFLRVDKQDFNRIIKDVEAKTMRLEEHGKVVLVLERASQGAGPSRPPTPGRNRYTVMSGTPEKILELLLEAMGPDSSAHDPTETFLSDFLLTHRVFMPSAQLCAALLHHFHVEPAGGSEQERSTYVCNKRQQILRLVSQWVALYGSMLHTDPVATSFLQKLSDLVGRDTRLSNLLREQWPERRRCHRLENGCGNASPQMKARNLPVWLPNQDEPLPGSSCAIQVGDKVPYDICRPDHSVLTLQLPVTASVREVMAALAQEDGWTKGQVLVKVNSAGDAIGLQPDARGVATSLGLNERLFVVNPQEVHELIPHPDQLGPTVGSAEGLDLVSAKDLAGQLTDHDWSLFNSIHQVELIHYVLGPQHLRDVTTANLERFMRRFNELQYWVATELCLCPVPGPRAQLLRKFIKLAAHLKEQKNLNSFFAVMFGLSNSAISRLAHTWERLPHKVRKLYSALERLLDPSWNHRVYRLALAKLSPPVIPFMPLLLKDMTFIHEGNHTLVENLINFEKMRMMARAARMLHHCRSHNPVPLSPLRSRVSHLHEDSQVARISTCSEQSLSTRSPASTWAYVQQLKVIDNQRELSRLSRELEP
Method in brief: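 Nucleotide exchange uses 100 nM EPAC1, 250 nM RAP1B-BODIPY-GDP and 50 uM GDP, with compounds in a concentration-titration series. After 5 min at room temperature, fluorescence (480 nm ex/540 nm em) is read every 5 min for 30 min. Data are normalized to control ATA and DMSO.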

[2] = target: Rap guanine nucleotide exchange factor 3 (Homo sapiens) (UniProt O95398); assay: Confirmatory qHTS for agonist of cAMP-regulated guanine nucleotide exchange factor 3 (EPAC1) (AID 1645881);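 note: EPAC1 catalysed release of BODIPY-GDP from Rap1B seen as fluorescence loss; 100% = effect of cAMP agonist control; nearly all actives have a fitted effect of over 75% in size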
[3] = target: Rap guanine nucleotide exchange factor 4 (Homo sapiens) (UniProt Q8WZA2); assay: Confirmatory qHTS for agonist of cAMP-regulated guanine nucleotide exchange factor 4 (EPAC2) (AID 1645884);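 note: nucleotide exchange releases bodipy-GDP from Rap1 and this lowers its fluorescence; % is set by controls: 0 for no effect and ±100 for the full control effect; nearly all actives have a fitted effect of over 65% in size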
Sequence of Rap guanine nucleotide exchange factor 4 (Homo sapiens) (Q8WZA2 whole entry, looked up): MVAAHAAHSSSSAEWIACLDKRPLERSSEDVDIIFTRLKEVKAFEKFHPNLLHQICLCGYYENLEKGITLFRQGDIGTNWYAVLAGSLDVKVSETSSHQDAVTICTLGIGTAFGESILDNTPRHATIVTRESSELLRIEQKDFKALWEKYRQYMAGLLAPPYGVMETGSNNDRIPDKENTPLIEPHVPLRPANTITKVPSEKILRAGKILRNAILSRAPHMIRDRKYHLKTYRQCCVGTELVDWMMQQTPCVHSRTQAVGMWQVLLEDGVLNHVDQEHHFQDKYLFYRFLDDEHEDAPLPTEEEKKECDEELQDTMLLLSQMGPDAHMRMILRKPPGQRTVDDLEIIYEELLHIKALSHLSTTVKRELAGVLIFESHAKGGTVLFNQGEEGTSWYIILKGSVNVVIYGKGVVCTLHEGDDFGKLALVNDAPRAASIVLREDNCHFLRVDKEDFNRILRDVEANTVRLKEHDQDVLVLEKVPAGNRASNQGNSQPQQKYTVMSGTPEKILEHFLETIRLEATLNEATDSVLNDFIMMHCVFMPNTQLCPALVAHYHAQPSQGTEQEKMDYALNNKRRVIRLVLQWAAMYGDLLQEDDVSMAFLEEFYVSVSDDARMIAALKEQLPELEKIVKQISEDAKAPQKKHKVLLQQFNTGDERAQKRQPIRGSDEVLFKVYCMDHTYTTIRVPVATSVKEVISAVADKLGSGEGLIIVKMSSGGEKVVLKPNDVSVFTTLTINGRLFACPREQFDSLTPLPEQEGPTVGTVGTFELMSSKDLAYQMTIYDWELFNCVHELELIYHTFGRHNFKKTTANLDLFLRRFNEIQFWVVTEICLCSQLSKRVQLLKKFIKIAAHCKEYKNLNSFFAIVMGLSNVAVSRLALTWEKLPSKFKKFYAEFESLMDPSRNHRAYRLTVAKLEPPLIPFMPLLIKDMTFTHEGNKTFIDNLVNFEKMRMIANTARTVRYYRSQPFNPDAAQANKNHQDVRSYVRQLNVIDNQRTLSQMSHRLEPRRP

[4] = target: Rap guanine nucleotide exchange factor 4 (Homo sapiens) (UniProt Q8WZA2); assay: Confirmatory qHTS for antagonist of cAMP-regulated guanine nucleotide exchange factor 4 (EPAC2) (AID 1645885); note: nearly all actives have a fitted effect of over 25% in size; note: potency is the fitted concentration of half-maximal effect; for activity change, negative = inhibition: % is set by controls: 0 for no effect and ±100 for the full control effect
[5] = target: Rap guanine nucleotide exchange factor 3 (Homo sapiens) (UniProt O95398); assay: Counterscreen qHTS for antagonist of cAMP-regulated guanine nucleotide exchange factor 3 (EPAC1) (AID 1645888);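 note: fluorescence loss as bound BODIPY-GDP is released from Rap1B; % of control where 0% means no effect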
Method in brief: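 Measured: fluorescence of BODIPY-GDP bound to Rap1B, which falls as exchange proceeds. Conditions include 50 uM competing GDP, 5 and 30 min reads, and a later cAMP challenge for antagonist detection.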

O=C(O)CN1C(=O)/C(=C\c2cc(Br)ccc2OCc2ccccc2F)SC1=S
active: Potency [1] 35.5 µM
inactive: Potency [2] | activation [3] 4.56% [at 17.1 µM, percent relative to cAMP agonist control] | Potency [4] | activity change, negative = inhibition [5] 18.9% [at 30.8 µM]

CN(c1ncnc2onc(-c3cccc(Cl)c3)c12)C1CCCCC1
inactive: Potency [1] | Potency [2] | Potency [3] | outcome [4] inactive [at 12.7 µM] | Potency [5]

O=C1OC(c2ccc3ccccc3c2O)(c2ccc3ccccc3c2O)c2ccccc21
inactive: Potency [2] | Potency [3] | Potency [4] | Potency [5]
active: Potency [1] 75.7 µM

CCn1c(=O)c2sccc2n2c(CCCC(=O)N3CCN(c4cc(C)ccc4C)CC3)nnc12
inactive: Potency [1] | Potency [2] | Potency [3] | Potency [4] | Potency [5]

CCc1ccc(/C=C2/SC(=S)N(CCCC(=O)Nc3ccccc3C(=O)O)C2=O)cc1
active: Potency [1] 75.7 µM
inactive: Potency [2] | Potency [3] | Potency [4] | Potency [5]

CCSc1nnc(NC(=O)C2CCN(S(=O)(=O)c3ccccc3C(F)(F)F)CC2)s1
inactive: Potency [1] | Potency [2] | Potency [3] | Potency [4] | Potency [5]

CCCC(C(=O)Nc1ccc(C)c(S(=O)(=O)N2CCOCC2)c1)c1ccccc1 (stereo not given)
inactive: Potency [1] | Potency [2] | activation [3] 4.3% [at 17.1 µM, percent relative to cAMP agonist control] | Potency [4] | activity change, negative = inhibition [5] -29.6% [at 30.8 µM]

CC1(C(=O)NS(=O)(=O)c2ccc(Cl)s2)CCN1C(=O)C1(c2ccc(Cl)cc2)CC1 (stereo not given)
inactive: Potency [2] | activation [3] 0% [at 17.1 µM, percent relative to cAMP agonist control] | Potency [4] | activity change, negative = inhibition [5] -17.9% [at 30.8 µM]
active: Potency [1] 14.1 µM

CC(C)OC(=O)/C(=C/c1ccc2c(c1)c1ccccc1n2C)NC(=O)c1ccccc1
inactive: Potency [1] | Potency [2] | Potency [3] | Potency [4] | Potency [5]

CCOc1ccc2nc(NC(=O)CSc3nc(-c4ccccc4)c(C#N)c(=O)[nH]3)sc2c1
inactive: Potency [2] | activation [3] 2.22% [at 17.1 µM, percent relative to cAMP agonist control] | Potency [4] | activity change, negative = inhibition [5] -3.89% [at 30.8 µM]
active: Potency [1] 56.2 µM

COc1ccc(S(=O)(=O)N2CCCCCC2)cc1C(=O)N1CCCC(C(F)(F)F)C1 (stereo not given)
inactive: Potency [1] | Potency [2] | activation [3] 2.27% [at 17.1 µM, percent relative to cAMP agonist control] | Potency [4] | activity change, negative = inhibition [5] -17.4% [at 30.8 µM]

Cc1sc(NC(=O)C2=COCCO2)nc1-c1ccc(Cl)cc1
inactive: Potency [1] | Potency [2] | Potency [3] | Potency [4] | Potency [5]

CCn1c(CSc2nc3ccccc3s2)nnc1SCC(=O)c1ccc(O)c(O)c1
inactive: Potency [1] | Potency [2] | Potency [3] | Potency [4] | Potency [5]

COc1cc(CC(=O)Nc2ccccc2N2CCCCC2)cc(OC)c1OC
inactive: Potency [1] | Potency [2] | Potency [3] | Potency [4] | Potency [5]

COc1ccc(C(Sc2ccccc2)c2ccccc2)cc1OC (stereo not given)
active: Potency [4] 21.3 µM
inactive: Potency [1] | Potency [2] | Potency [3] | Potency [5]

COc1ccc(OC)c(/C=C2\SC(=S)N(NS(=O)(=O)c3ccc(C)cc3)C2=O)c1
active: Potency [1] 30.1 µM | Potency [4] 47.8 µM
inactive: Potency [2] | Potency [3] | Potency [5]

CCCOC(=O)c1c(-c2ccccc2)c(-c2ccccc2)nn(C)c1=O
inactive: Potency [1] | Potency [2] | Potency [3] | Potency [4] | Potency [5]

COC(=O)CNc1cc(S(=O)(=O)N2CCCCC2)ccc1Oc1cccc(C)c1
inactive: Potency [1] | Potency [2] | Potency [3] | Potency [4] | Potency [5]
